Source: PubChem BioAssay
TTR transcr act – activators of transthyretin transcription; activation, % at 16.7 µM; SH-SY5Y TTR promoter Gaussia luciferase, luminescence; 100% = recombinant luciferase protein wells; 92,000 tested, 1.3% active;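 active = activation above the mean of all tested compounds plus 3 SD, cut at about 9.5% in these data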;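 also: cells exposed to compounds for one day before reading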
HuH7 TTR inh – HuH7 TTR transcription inhibition, counter-screen | HuH7 TTR promoter-Gaussia luciferase reporter, luminescence | shares compounds with TTR transcr act | inhibition, % at 16.7 µM | AID 1117279 | 1,100 tested, 4% active;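 active = average inhibition above the solvent-only control wells' mean plus 3 SD, cut at about 15% in these data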;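 also: inhibitors lower well luminescence so higher value means more inhibition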
TTR up confirm – confirmation of human transthyretin transcription activators | 1,100 tested, under 10 active | activation, % at 16.7 µM | AID 1117280 | SHSY5Y TTR promoter Gaussia luciferase, luminescence; 100% = purified Lucia enzyme wells, no cells | shares compounds with TTR transcr act;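 active = mean activation above a set limit taken from the earlier primary screen, cut at about 11% in these data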
Of the large screens only hits and unclear results are named; the others gave an inactive call (follow-up assays come after a bar, where shown). This excerpt belongs to a sample that is enriched for hits.

CN1C(c2ccccc2)CC2CN(c3ccccc3)C(=O)C21 (stereo not given)	none
CC(C)c1nc(C(N)=O)c2[nH]c(=O)n(-c3ccc(F)cc3)c2n1	TTR transcr act 9.8 | HuH7 TTR inh inactive | TTR up confirm inactive
Cc1ccc(S(=O)(=O)NNC(=O)c2sc(NS(=O)(=O)c3ccccc3)nc2C)cc1	none
C[C@H]1[C@@H](NC(=O)C#Cc2ccccc2)CC[C@@]23CCCN2C(=O)CCC[C@@H]13	none
Cc1cccc(C)c1OCC(=O)Nc1ccncc1	none
Nc1[nH]c(C(=O)c2ccccc2)c(-c2cccc3ccccc23)c1C(=O)c1c(-c2ccccc2)[nH]c2ccccc12	none
Cc1ccc(S(=O)(=O)N2CCNC(=O)C2)c(C)c1	none
Cc1nonc1OC(C)CNCCNc1ccc([N+](=O)[O-])cc1 (stereo not given)	TTR transcr act 11 | HuH7 TTR inh inactive | TTR up confirm inactive
CC(C)(C)c1ccc(-c2noc(CCC(=O)NC3CC3)n2)cc1	none
Cc1ccc(/C=N/NC(=O)Cc2cccs2)o1	none
S=C(Nc1ccccc1Br)OCCN1CCCC12CCC(c1ccccc1)CC2 (stereo not given)	none
Cc1cccc(C(=O)Nc2c(C(=O)N(C)C)cnn2-c2ccccc2)c1	TTR transcr act 10.7 | HuH7 TTR inh inactive | TTR up confirm inactive
O=c1c2ccc(F)cc2nc2sc(Nc3ccc4c(c3)CCC4)nn12	none
COc1cccc(CSc2nc3ccccc3[nH]2)c1	none
Cc1cc2cc3c(cc2n2c(SCC(=O)Nc4nc(-c5ccccc5)cs4)nnc12)OCO3	none
COc1ccc(OCc2cc(C(=O)NCC3CCCCO3)no2)c(Cl)c1 (stereo not given)	none
CCCCC(=O)N[C@H]1CC[C@@]23CCCN2C(=O)CCC[C@H]3[C@H]1CCC	none
CC(c1cccnc1)N(C(=O)Nc1ccccc1)C1CCCCC1 (stereo not given)	none
O=S1(=O)c2c(cccc2N2CCC[C@@H]2CO)O[C@@H]2CCN1C2	none
O=S1(=O)c2ccc(N3CCC[C@@H]3CO)cc2OCCCN1C1CC1	none
COc1cccc(CSc2nc3cc4c(cc3cc2C)OCCO4)c1	TTR transcr act 18 | HuH7 TTR inh inactive | TTR up confirm inactive
COC(=O)[C@@H]1N=C(c2ccc(OC)cc2)O[C@]12C(=O)N(Cc1cn(-c3ccccc3)nn1)c1cccc(Cl)c12	none
COC(=O)[C@]12C[C@H](CC(=O)NCC3CCCCC3)C(=O)N(Cc3ccc4c(c3)OCO4)C1=C[C@H](C(C)C)O[C@@H]2C1CC1	none
O=C(COC(=O)C12CC3CC(CC(Br)(C3)C1)C2)NNC(=O)c1ccccc1	none
Clc1cc(Cl)cc(CNC2CCC23CCC(c2ccccc2)CC3)c1 (stereo not given)	none
CC(C)CCN1NC2(CCCC(C)C2)NC1=S (stereo not given)	TTR transcr act 13 | HuH7 TTR inh inactive | TTR up confirm inactive
COC(=O)c1ccc(Cn2nc(C)cc2C)cc1	none
O=[N+]([O-])c1ccc2nc(COCc3nc4ccccc4[nH]3)[nH]c2c1	none
C#CCOCCOCCOCCNc1nc(N2CCN(C(=O)[C@H]([C@@H](C)O)n3cc(CCCCN)nn3)CC2)nc(N2CCN(C(=O)[C@H]([C@@H](C)CC)n3cc(CCCN=C(N)N)nn3)CC2)n1	none
Cc1ccccc1CN1CCCCC(NC(=O)c2cccc(F)c2)C1=O (stereo not given)	none
O=C(COC(=O)c1ccccc1O)NNC(=O)c1ccc(Br)cc1	TTR transcr act 9.9 | HuH7 TTR inh inactive | TTR up confirm inactive
O=C(NC(CC1CCCCC1)C(=O)O)c1ccccc1 (stereo not given)	TTR transcr act 15 | HuH7 TTR inh inactive | TTR up confirm inactive
CCOc1cc2[nH]c(=S)n(CCCOC)c(=O)c2cc1OCC	none
COC(=O)CSc1nc2ccccc2n1CC(=O)N(C(C)C)C(C)C	TTR transcr act 13 | HuH7 TTR inh inactive | TTR up confirm inactive
c1ccc(-c2ccc(-c3ccccn3)s2)nc1	none
Cc1ccc(C(=O)Nc2c[nH]c(=O)[nH]c2=O)cc1	none
COC(=O)CSc1nc2cc3c(cc2cc1C)OCO3	none
CCCC[C@H]1C2CC(OC(=O)Nc3ccccc3Cl)C(C2)[C@H]2CCCCN21 (stereo not given in full)	none
O=[N+]([O-])c1ccc(-c2cn3c(n2)CCC3)cc1	none
COC(=O)[C@]12C[C@H](CC(=O)N3CCCC3)C(=O)N(CCc3ccc(OC)c(OC)c3)C1=C[C@H](COCc1ccccc1)O[C@@H]2C	none
COC(=O)c1ccc(Cn2ccc3ccc(-c4ccc5ccn(C(=O)C6CCCCC6)c5c4)cc32)cc1	none
O=S(=O)(Nc1cccc2ccccc12)c1cccc2nonc12	none
CCOC(=O)Nc1sc(NS(=O)(=O)c2ccccc2)nc1C	TTR transcr act 10 | HuH7 TTR inh inactive | TTR up confirm inactive
CC(C)CC1CCCC12NC(=O)NC2=O (stereo not given)	none
CCC(C#Cc1ccccc1)N(C)C(N)=NC(=O)/C=C/c1ccccc1 (stereo not given)	none
O=C(Nc1ccc(N2C(=O)CC3(CCCCC3)C2=O)c(Cl)c1)c1ccccn1	none
Nc1ccc(Br)cc1C(=O)O	none
COC(=O)[C@H]1C[C@@H]1[C@H](NC(=O)c1cc(C)on1)c1ccccc1	none
CC(C)(C)S(=O)(=O)N1Cc2cc(CO)ccc2[C@@H]1CCO	none
CCN1C(=O)[C@H]2[C@@H](c3ccc(SC4CCCCC4)cc3)N3CCCC[C@@]3(C(=O)OC)[C@H]2C1=O	none
Cc1c(N(C)S(=O)(=O)c2cc(C(=O)N3CCCC3)ccc2Cl)c(=O)n(-c2ccccc2)n1C	TTR transcr act 13 | HuH7 TTR inh inactive | TTR up confirm inactive
O=C(c1ccccc1)n1ccc2ccc(-c3ccc4ccn(Cc5ccccc5)c4c3)cc21	none
C#CCOCCOCCOCCNc1nc(N2CCN(C(=O)Cn3cc(CCCCN)nn3)CC2)nc(N2CCN(C(=O)[C@H]([C@@H](C)CC)n3cc(CCCN=C(N)N)nn3)CC2)n1	none
Cc1ccc(S(=O)(=O)N2c3ccc(F)cc3C[C@H]2CSc2ccccc2)cc1	none
COC(=O)C[C@@H]1CC[C@@H]2[C@@H](COc3ccc(NC(=O)Nc4ccccc4)cc3C(=O)N2C)O1	none
CCCCNC(=O)C[C@@H]1C[C@]2(C(=O)OCC)CCC3=C2N(CCC3)C1=O	none
Cc1ccc(C)c(S(=O)(=O)Nc2nc(C)c(C(=O)Nc3ccccc3)s2)c1	none
CC(C)(C)c1ccc(C(=O)Nc2cc(Cl)ccc2C(=O)O)cc1	none
CC(=O)OC(Cn1nc(C)cc1C)c1ccccc1 (stereo not given)	TTR transcr act 10 | HuH7 TTR inh inactive | TTR up confirm inactive
CCC[C@H]1[C@@H](NC(=O)Nc2ccc3c(c2)OCO3)CC[C@@]23CCCN2C(=O)CCC[C@@H]13	none
Cc1ccc(S(=O)(=O)N2O[C@@H](c3ccccc3)C[C@H]2CON2C(C)(C)CCCC2(C)C)cc1	none
CCN(C[C@H]1N[C@@](Cc2ccccc2)(C(=O)OC)[C@H]2C(=O)N(Cc3ccccc3)C(=O)[C@@H]12)C(C)=O	TTR transcr act 12 | HuH7 TTR inh inactive | TTR up confirm inactive
Cc1cc(=O)oc2cc(OCC#N)ccc12	none
CCCCNC(=O)Nc1c(C(=O)OCC)[nH]c2ccccc12	none
NC(=O)c1nsc(C(=O)N(CC(=O)NC2CCCC2)c2ccc(F)c(Cl)c2)c1N	TTR transcr act 16.6 | HuH7 TTR inh inactive | TTR up confirm inactive
CCOc1ccccc1-c1nc(C(N)=O)c2[nH]c(=O)n(-c3ccc(F)cc3)c2n1	none
